A short description of experiment [1]: Wnt pathway potentiators raising nuclear beta-catenin – imaging, WNT3A-conditioned medium, mouse C2C12, NPC library, primary screen (AID 1117326; in the data active means nuclear beta-catenin stimulation mostly above about 4.2%, no sharp cut-off; inactive means mostly below about 10%). The conditions noted are these: stronger effect = higher value.
Experiment [2] is described as follows: stimulators of insulin release from INS-1E, primary screen, cell-based, 5 mM glucose, NPC library (AID 1117329;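 active means compound raises insulin release from rat beta cells at 5 mM glucose, no numeric limit stated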). The conditions noted are these: rat INS-1E insulin secretion, at 10 µM, stronger effect = higher value.
Experiment [3] in a line: growth inhibition of GSK3B-pretreated HCT116 cells – cell-based, CellTiter-Glo, 0.2 to 20 µM (AID 1117336;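 active means compounds lowering colon cancer cell viability after pretreatment blocking the GSK3B kinase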). To be noted: HCT116 viability after GSK3B inhibitor, at 20 µM, stronger effect = higher value. On the technique in general: Cellular ATP, detected with luciferase, serves as a proxy for viable cell number.
A short description of experiment [4]: inhibition of endothelial tube formation, primary screen, imaging, VEGF stimulated, CD31 staining, tube area, NPC library (AID 1117340;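 active means compound that reduces growth-factor-driven endothelial tube area in a mixed cell culture, no cutoff stated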). To be noted: VEGF-stimulated ADSC/ECFC co-culture, at 10 µM, stronger effect = higher value.
Experiment [5] is described as follows: GLP1 release stimulators, primary, NCI-H716, NPC library (AID 1117341;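 active means compound raises GLP1 secretion from the human gut endocrine cells, with no numeric limit stated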). The conditions noted are these: NCI-H716 cells, at 10 µM, stronger effect = higher value.
The nature of experiment [6]: HCT116 colon cancer cell growth inhibition, primary screen, CellTiter-Glo luminescence, NPC library (AID 1117342;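 active means compounds that lower survival of HCT116 colon cancer cells in the luminescence readout, no numeric limit stated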). To be noted: at 20 µM (top of the series).
Experiment [7] can be described thus: reduced SW480 viability measured with CellTiter-Glo, NPC library, primary (AID 1117343;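 active means compounds that lower viability of the colon cancer cells in the luminescence readout, with no numeric limit stated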). To be noted: CellTiter-Glo luminescence; at 20 µM (top of the series).
Experiment [8] in a line: NPC library primary testing for decreased DLD-1 cell viability via CellTiter-Glo (AID 1117346;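 active means compounds that lower survival of DLD-1 colon cancer cells in the luminescence readout, no cutoff given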). The conditions noted are these: DLD-1 viability, CellTiter-Glo luminescence; at 20 µM (top of the series).
Experiment [9] addresses 6-phosphogluconate dehydrogenase, decarboxylating (Homo sapiens) (UniProt P52209). The experiment in a line: inhibition of human phosphogluconate dehydrogenase – biochemical, recombinant enzyme, NADPH absorbance, primary screen (AID 1159550;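 active means at least 20% inhibition of 6-phosphogluconate dehydrogenase activity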). The conditions noted are these: recombinant 6PGD, NADPH absorbance 341 nm; at 10 µM; stronger effect = higher value.
Experiment [10] can be described thus: EMT-state selective cytotoxicity in co-culture – imaging, PC-3E GFP, TEM4-18 mCherry, primary screen (AID 1345086;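 active means compounds killing one labelled cell type while sparing the other, by normalised counts and ratio limits, not self-fluorescent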;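 on all read-outs here: cells exposed to compound for 72 h before imaging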;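 on red/green cell ratio (normalised): normalised mesenchymal count divided by normalised epithelial count so high means epithelial killing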). To be noted: PC-3E GFP / TEM4-18 mCherry co-culture, imaging cell counts, at 1 µM; for red/green cell ratio (normalised): actives lie on both sides.
Experiment [11] is described as follows: viability loss with induced miR-34 in A549 – imaging, A549 dox-inducible miR-34, nuclei and caspase counts, primary screen (AID 1347080). To be noted: A549 miR-34 inducible, Hoechst nuclei count, 48 h.
The target of experiment [12] is NAD(+) hydrolase SARM1 (Homo sapiens) (UniProt Q6SZW1). The experiment in a line: blocking NAD cleavage by SARM1 SAM-TIR – cell lysate, NAD-Glo luminescence (AID 1508614;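 active means compound whose remaining NAD level is above about 45 nM, limit read from the data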). The conditions noted are these: SAM-TIR HEK293T lysate NADase, at 1 µM, stronger effect = higher value.
NAD(+) hydrolase SARM1 (Homo sapiens), sequence (Q6SZW1 whole entry, looked up, the tested form may be a part): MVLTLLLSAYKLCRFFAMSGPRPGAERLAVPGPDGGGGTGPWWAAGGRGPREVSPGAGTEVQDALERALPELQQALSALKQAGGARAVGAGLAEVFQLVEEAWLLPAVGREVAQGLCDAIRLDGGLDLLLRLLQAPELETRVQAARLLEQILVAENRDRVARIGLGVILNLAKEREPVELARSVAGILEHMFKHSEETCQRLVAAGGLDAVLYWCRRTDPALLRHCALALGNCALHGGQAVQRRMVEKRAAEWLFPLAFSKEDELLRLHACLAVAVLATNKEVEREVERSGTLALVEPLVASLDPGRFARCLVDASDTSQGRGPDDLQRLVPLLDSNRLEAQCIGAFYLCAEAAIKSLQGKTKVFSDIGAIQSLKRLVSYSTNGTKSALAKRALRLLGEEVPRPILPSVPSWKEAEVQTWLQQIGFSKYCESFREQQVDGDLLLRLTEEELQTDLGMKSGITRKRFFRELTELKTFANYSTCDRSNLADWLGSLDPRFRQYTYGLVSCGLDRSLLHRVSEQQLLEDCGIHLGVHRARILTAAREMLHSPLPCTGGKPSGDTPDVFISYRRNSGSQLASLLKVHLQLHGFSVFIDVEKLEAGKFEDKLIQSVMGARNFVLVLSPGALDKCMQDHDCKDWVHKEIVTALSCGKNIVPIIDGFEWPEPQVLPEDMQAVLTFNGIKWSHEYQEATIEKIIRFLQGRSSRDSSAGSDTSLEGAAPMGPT
Experiment [13] deals with Mitogen-activated protein kinase 7 (Homo sapiens) (UniProt Q13164). The experiment is described as follows: Gal4-ERK5 driven luciferase induction – cell-based, HTS, primary screen (AID 1508626;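 active means luciferase signal above three times the same-plate solvent-only control wells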;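 further: luciferase driven by Gal4-ERK5 fusion binding five Gal4 sites before minimal TATA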). To be noted: HeLa Gal4-ERK5 transactivation, 18 h, at 5 µM, stronger effect = higher value.
Mitogen-activated protein kinase 7 (Homo sapiens), sequence (Q13164 whole entry, looked up, the tested form may be a part): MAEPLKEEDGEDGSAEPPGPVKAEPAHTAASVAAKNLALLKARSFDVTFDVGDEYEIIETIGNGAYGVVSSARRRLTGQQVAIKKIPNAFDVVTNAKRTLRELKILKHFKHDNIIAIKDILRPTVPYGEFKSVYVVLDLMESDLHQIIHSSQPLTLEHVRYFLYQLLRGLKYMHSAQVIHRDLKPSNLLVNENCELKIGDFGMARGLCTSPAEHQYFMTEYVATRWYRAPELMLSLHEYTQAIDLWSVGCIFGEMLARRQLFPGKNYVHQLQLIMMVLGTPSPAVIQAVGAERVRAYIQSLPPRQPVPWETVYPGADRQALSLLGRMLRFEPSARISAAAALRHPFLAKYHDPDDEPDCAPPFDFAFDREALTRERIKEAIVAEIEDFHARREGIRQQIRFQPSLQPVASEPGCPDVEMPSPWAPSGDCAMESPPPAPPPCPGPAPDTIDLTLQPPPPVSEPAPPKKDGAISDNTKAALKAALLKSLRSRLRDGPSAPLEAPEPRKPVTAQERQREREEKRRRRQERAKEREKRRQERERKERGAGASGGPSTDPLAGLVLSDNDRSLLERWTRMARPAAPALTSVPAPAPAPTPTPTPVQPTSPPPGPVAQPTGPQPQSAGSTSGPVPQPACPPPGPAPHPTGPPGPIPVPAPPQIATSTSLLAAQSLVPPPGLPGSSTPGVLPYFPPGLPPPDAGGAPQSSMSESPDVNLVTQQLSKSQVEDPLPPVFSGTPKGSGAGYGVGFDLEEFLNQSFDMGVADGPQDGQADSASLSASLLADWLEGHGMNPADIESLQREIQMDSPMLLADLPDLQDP
Experiment [14] can be described thus: yeast 75Q aggregation reduction – 75Q-TubU reporter (AID 1593). The conditions noted are these: Yeast 75Q polyglutamine aggregation reporter.
Experiment [15] is described as follows: blockers of cytochrome c efflux from mitochondria – biochemical, purified mitochondria (AID 1603).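 Further: mouse liver mitochondria challenged with calcium chloride; signal normalized to the plate average as 100%.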 The conditions noted are these: stronger effect = lower value.
Experiment [16] can be described thus: polyglutamine aggregate formation blockers (AID 1604). To be noted: polyglutamine-induced protein aggregation inhibition assay; stronger effect = higher value; tested at 2.5 µM.
For experiment [17], the system named is Aerobactin synthetase IucA (Klebsiella pneumoniae hvKP1). The experiment in a line: IucA enzyme inhibition, primary screen, biochemical, Spectrum library (AID 1346200; call rule not given here;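 further: 100% = wells without compound and 0% = wells lacking enzyme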). To be noted: malachite green pyrophosphate, A620, at 8 µM, stronger effect = lower value.
Experiment [18] in a line: MELAS cybrid and Rieske KO viability enhancers – cell-based, MELAS cybrids, Rieske KO mouse fibroblasts, CellTiter-Glo, primary screen (AID 1508586;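 active means mean z-score across replicates of 1.96 or higher in either the MELAS or the Rieske mutant cell line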;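 further: z relative to plate mean and SD of compound and empty wells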). To be noted: low glucose.
The nature of experiment [19]: galactose survival enhancers in mitochondrial complex I cybrids – cell-based, galactose medium, ATP luminescence, primary screen (AID 1645843;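 active means z-score of at least 1.8 in each of two replicates, scored against plate mean and spread of sample wells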;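 further: positive z means more ATP and so rescue of galactose-driven cybrid death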). To be noted: complex I mutant cybrid cells, 72 h, stronger effect = higher value.
Experiment [20] is described as follows: P. berghei load reduction in hepatocytes – cell-based, HepG2, luciferase luminescence, HepG2 viability, primary screen (AID 624349; in the data active means parasite load remaining mostly below about 12%, no sharp cut-off; inactive means mostly above about 10%;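 further: 100% = mean of DMSO negative control wells on the same plate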). To be noted: P. berghei liver stage in HepG2, luciferase luminescence, concentration not given here; parasite load remaining: stronger effect = lower value; viability: measured here: HepG2 viability without parasites.
[21] abbreviates: measured here: epithelial PC-3E GFP cell survival.
Setting [22] is: measured here: mesenchymal TEM4-18 mCherry cell survival.
[23] abbreviates: measured here: relative caspase fold change +Dox/-Dox.
Setting [24] is: measured here: total cells with miR-34 induction, stronger effect = lower value.
[25] abbreviates: measured here: total cells without miR-34 induction.
[26] abbreviates: MELAS cybrid survival, CellTiter-Glo 48 h, stronger effect = higher value.
The mark [27] stands for this setting: Rieske KO mouse fibroblast survival, CellTiter-Glo 72 h.

Values joined by “and” are separate entries in the source; they are usually repeats but may differ in a detail not shown here. Identical values can stand only once. Active and inactive are the calls of the source.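 How the source made its calls, unless noted: active means compounds whose cell count with miR-34 switched on is under 0.7 times the count with it off; inactive means the rest.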

6-phosphogluconate dehydrogenase, decarboxylating (Homo sapiens), sequence (P52209 whole entry, looked up): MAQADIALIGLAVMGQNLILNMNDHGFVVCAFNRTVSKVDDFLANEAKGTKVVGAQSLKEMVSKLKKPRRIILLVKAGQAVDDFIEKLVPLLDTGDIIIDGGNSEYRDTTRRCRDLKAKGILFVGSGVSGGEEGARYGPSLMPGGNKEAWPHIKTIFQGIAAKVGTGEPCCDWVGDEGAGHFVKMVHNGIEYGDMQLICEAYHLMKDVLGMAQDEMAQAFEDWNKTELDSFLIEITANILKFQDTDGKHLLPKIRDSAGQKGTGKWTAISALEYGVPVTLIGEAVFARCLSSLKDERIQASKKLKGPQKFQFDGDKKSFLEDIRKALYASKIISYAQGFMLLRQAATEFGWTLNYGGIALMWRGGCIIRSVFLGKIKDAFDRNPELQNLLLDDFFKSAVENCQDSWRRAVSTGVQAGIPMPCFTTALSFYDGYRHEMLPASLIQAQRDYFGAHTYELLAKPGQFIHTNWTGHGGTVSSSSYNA

`CCOP(=S)(OCC)Oc1ccc2c(C)c(Cl)c(=O)oc2c1`: the nuclear beta-catenin stimulation in experiment [1] (at 10 µM) is 8.6% (inactive); in experiment [1] (stimulation, at 2 µM), 1.6%. In addition, the insulin secretion stimulation in [2] is -1.3% (inactive). Further, in [3], the viability decrease was -12.5% (inactive). The tube area decrease in [4] is 41% (active). Moreover, the GLP1 secretion stimulation in experiment [5] was 2.3% (inactive). Further, the inhibition of viability in experiment [6] is -16% (inactive). The viability decrease (inhibition) in experiment [7] was -55% (inactive); in experiment [8] it was -8.8% (inactive). In addition, in experiment [9], the inhibition (in general, the relative decrease from the control value, in per cent) was 6.24% (inactive). The red/green cell ratio (normalised) in [10] is 1.09 (inactive). The normalised cell number in experiment [10] (setting [21]) turned out to be 0.91; in experiment [10] (setting [22]) it was 0.99. Moreover, the figures for the fold change in experiment [11] (stronger effect = lower value) and in experiment [11] (setting [23]) were 0.908 (inactive) and 1.03, respectively. The values for the cell count in [11] (setting [24]) and in [11] (setting [25]) were 8520 and 9380, respectively. Also, the remaining NAD in experiment [12] was 10 nM (inactive). The luciferase signal in experiment [13] is 72 AU (inactive).

With `NC(=O)CN1CCCC1=O`, the score in [14] worked out at 1.12. Also, in [15], the cytochrome c release ratio was 0.79. Further, the inhibition of aggregation in [16] was found to be 1.59%. Besides, the nuclear beta-catenin stimulation is -0.1% (inactive) in experiment [1] (at 10 µM) and 1.2% in experiment [1] (stimulation, at 2 µM). Moreover, the insulin secretion stimulation in experiment [2] is 0.2% (inactive). Also, the viability decrease in [3] is -6.65% (inactive). Also, the tube area decrease in experiment [4] is -16.1% (inactive). Besides, the GLP1 secretion stimulation in experiment [5] was 1.9% (inactive). For the same compound, the inhibition of viability in [6] is -10.5% (inactive). For the same compound, the viability decrease (inhibition) is 10% (inactive) in [7] and 0.05% (inactive) in experiment [8]. In experiment [9], the inhibition is -18.4% (inactive). The red/green cell ratio (normalised) in experiment [10] was 1.04 (inactive). The normalised cell number was found to be 0.91 in [10] (setting [21]) and 0.95 in experiment [10] (setting [22]). Also, the activity remaining in experiment [17] is 112% (inactive). In addition, the z-score is 0.856 (inactive) and 0.336 (inactive) in [18] (setting [26]); -2.44 and 0.0138 in experiment [18] (setting [27]); 0.785 (inactive) in experiment [19]. Moreover, in experiment [12], the remaining NAD is 10 nM (inactive). In experiment [13], the luciferase signal was 44 AU (inactive).

As to `Clc1ccc(CSC(Cn2ccnc2)c2ccc(Cl)cc2Cl)cc1` (centres undefined), in [14], the score is 0.02. Besides, in [15], the cytochrome c release ratio came out at 1.53. The same compound returned an inhibition of aggregation in experiment [16] of 26.4%. Moreover, the parasite load remaining in experiment [20] is 45.1% (inactive) and 43.8% (inactive) and 9.3% (inactive). For the same compound, in [20], the viability (in general, a read-out of living cells in per cent, often relative to untreated cells) was 77.3% and 59.6% and 86.4%. Also, the nuclear beta-catenin stimulation in experiment [1] (at 10 µM) is 4.8% (inactive); in experiment [1] (stimulation, at 2 µM), 1.5%. Besides, the insulin secretion stimulation in experiment [2] is 2.6% (inactive). In addition, the viability decrease in experiment [3] is 101% (active). In addition, the tube area decrease in experiment [4] is 110% (active). Moreover, the GLP1 secretion stimulation in [5] was 45.8% (active). Moreover, the inhibition of viability in experiment [6] is 102% (active). Moreover, the viability decrease (inhibition) in experiment [7] was 141% (active); in experiment [8], 104% (active). The inhibition in experiment [9] is 1.36% (inactive). In addition, the red/green cell ratio (normalised) in [10] was 0.91 (inactive). For the same compound, the values for the normalised cell number in [10] (setting [21]) and in experiment [10] (setting [22]) were 1.1 and 1, respectively. The activity remaining in [17] is 106% (inactive). Besides, the fold change was 0.925 (inactive) and 0.946 (inactive) and 1.1 (inactive) in experiment [11] (stronger effect = lower value); 1.29 and 0.637 and 1.2 in experiment [11] (setting [23]). The cell count in experiment [11] (setting [24]) was 6020 and 7170 and 8360; in experiment [11] (setting [25]), 6500 and 7580 and 7600. Besides, the z-score is -0.246 (inactive) and 0.0301 (inactive) in [18] (setting [26]); -0.177 and -0.00115 in experiment [18] (setting [27]). The remaining NAD in [12] was 10 nM (inactive). Also, the luciferase signal in experiment [13] was 44 AU (inactive).

As for `C[C@@H]1CC[C@H]2[C@@H](C)C(=O)O[C@@H]3O[C@@]4(C)CC[C@@H]1[C@]32OO4`, the parasite load remaining in [20] was 25.6% (inactive) and 10.2% (inactive). The viability in [20] was 117% and 66.5%. In addition, the nuclear beta-catenin stimulation is 4.6% (inactive) in experiment [1] (at 10 µM) and 12.4% in experiment [1] (stimulation, at 2 µM). In addition, in experiment [2], the insulin secretion stimulation was 1.2% (inactive). For the same compound, the viability decrease in experiment [3] was -77.7% (inactive). In [4], the tube area decrease was 2.4% (inactive). For the same compound, in [5], the GLP1 secretion stimulation is 2.4% (inactive). The inhibition of viability in [6] was -20.1% (inactive). Also, the viability decrease (inhibition) is 9.1% (inactive) in experiment [7] and 1.3% (inactive) in experiment [8]. Also, the inhibition in experiment [9] is 13.7% (inactive). Besides, the fold change is 0.79 (inactive) and 0.823 (inactive) and 0.882 (inactive) in experiment [11] (stronger effect = lower value); 1.42 and 2.37 and 1.1 in [11] (setting [23]). The cell count is 7550 and 7220 and 8310 in experiment [11] (setting [24]); 9550 and 8770 and 9420 in [11] (setting [25]). Besides, the z-score is -0.639 (inactive) and -0.018 (inactive) in experiment [18] (setting [26]); -1.11 and 0.162 in experiment [18] (setting [27]); -0.515 (inactive) and -1.27 (inactive) in [19]. Also, the remaining NAD in experiment [12] was 10 nM (inactive). The luciferase signal in experiment [13] is 84 AU (inactive).
